Measurements: the supplement of paper PMC6897291
Counter-ions that a name gives are not always drawn.

Assays:
[1] = tested on: U-2932; test: growth inhibition by drug alone (1 - RLU/untreated control) (fraction); higher = stronger inhibition; settings: 177Lu-lilotomab satetraxetan 0 ug/ml
Outline: (§1)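 RIVA or U-2932 cells were left untreated or pretreated for 18 h with a radiolabelled anti-CD37 antibody conjugate (~600 MBq/mg) at 0.5 µg/ml for RIVA or 1 µg/ml for U-2932. The cells were then washed and seeded at 3,000 cells/well on plates pre-printed with the Selleck Cambridge Cancer Compound library, dosed at 10/100 nM for RIVA and 10/1,000 nM for U-2932. From day 3, RealTime-Glo luminescence was read daily after 1 h at 37°C. Growth inhibition was taken as one minus RLU over the mean of the untreated no-drug wells, of which there were 48 per plate.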

[2] = tested on: RIVA; test: as above; settings: 177Lu-lilotomab satetraxetan 0 ug/ml
Outline: as §1

[3] = tested on: U-2932; test: growth inhibition by drug plus 177Lu-lilotomab satetraxetan (1 - RLU/untreated control) (fraction); higher = stronger inhibition; settings: 177Lu-lilotomab satetraxetan 1 ug/ml
Outline: as §1

[4] = tested on: RIVA; test: as above; settings: 177Lu-lilotomab satetraxetan 0.5 ug/ml
Outline: as §1

SMILES | growth inhibition by drug alone ([1]; 10 nM, time (day): 3) | growth inhibition by drug alone ([1]; 10 nM, time (day): 4) | growth inhibition by drug alone ([1]; 10 nM, time (day): 5) | growth inhibition by drug alone ([1]; 10 nM, time (day): 6) | growth inhibition by drug alone ([1]; 1000 nM, time (day): 3) | growth inhibition by drug alone ([1]; 1000 nM, time (day): 4) | growth inhibition by drug alone ([1]; 1000 nM, time (day): 5) | growth inhibition by drug alone ([1]; 1000 nM, time (day): 6) | growth inhibition by drug alone ([2]; 10 nM, time (day): 3) | growth inhibition by drug alone ([2]; 10 nM, time (day): 4) | growth inhibition by drug alone ([2]; 10 nM, time (day): 5) | growth inhibition by drug alone ([2]; 10 nM, time (day): 6) | growth inhibition by drug alone ([2]; 100 nM, time (day): 3) | growth inhibition by drug alone ([2]; 100 nM, time (day): 4) | growth inhibition by drug alone ([2]; 100 nM, time (day): 5) | growth inhibition by drug alone ([2]; 100 nM, time (day): 6) | growth inhibition by drug plus 177Lu-lilotomab satetraxetan ([3]; 10 nM, time (day): 3) | growth inhibition by drug plus 177Lu-lilotomab satetraxetan ([3]; 10 nM, time (day): 4) | growth inhibition by drug plus 177Lu-lilotomab satetraxetan ([3]; 10 nM, time (day): 5) | growth inhibition by drug plus 177Lu-lilotomab satetraxetan ([3]; 10 nM, time (day): 6) | growth inhibition by drug plus 177Lu-lilotomab satetraxetan ([3]; 1000 nM, time (day): 3) | growth inhibition by drug plus 177Lu-lilotomab satetraxetan ([3]; 1000 nM, time (day): 4) | growth inhibition by drug plus 177Lu-lilotomab satetraxetan ([3]; 1000 nM, time (day): 5) | growth inhibition by drug plus 177Lu-lilotomab satetraxetan ([3]; 1000 nM, time (day): 6) | growth inhibition by drug plus 177Lu-lilotomab satetraxetan ([4]; 10 nM, time (day): 3) | growth inhibition by drug plus 177Lu-lilotomab satetraxetan ([4]; 10 nM, time (day): 4) | growth inhibition by drug plus 177Lu-lilotomab satetraxetan ([4]; 10 nM, time (day): 5) | growth inhibition by drug plus 177Lu-lilotomab satetraxetan ([4]; 10 nM, time (day): 6) | growth inhibition by drug plus 177Lu-lilotomab satetraxetan ([4]; 100 nM, time (day): 3) | growth inhibition by drug plus 177Lu-lilotomab satetraxetan ([4]; 100 nM, time (day): 4) | growth inhibition by drug plus 177Lu-lilotomab satetraxetan ([4]; 100 nM, time (day): 5) | growth inhibition by drug plus 177Lu-lilotomab satetraxetan ([4]; 100 nM, time (day): 6)
O=C1CN2Cc3c(ccc(Cl)c3Cl)N=C2N1 [Anagrelide hydrochloride] | 0.1 | 0.0554 | -0.0277 | -0.0568 | 0.0693 | 0.0958 | 0.0817 | 0.0377 | 0.16 | 0.111 | 0.0638 | -0.0807 | 0.214 | 0.214 | 0.119 | 0.0727 | 0.101 | 0.119 | 0.141 | 0.272 | 0.0494 | 0.088 | 0.102 | 0.224 | 0.579 | 0.615 | 0.628 | 0.641 | 0.541 | 0.572 | 0.579 | 0.558
OCCn1cc(-c2ccc3c(c2)CC/C3=N\O)c(-c2ccncc2)n1 | -0.0296 | -0.0312 | -0.153 | -0.152 | -0.112 | -0.139 | -0.146 | -0.12 | -0.166 | -0.13 | -0.183 | -0.335 | -0.39 | -0.208 | -0.171 | -0.236 | -0.00182 | 0.0536 | 0.0736 | 0.0788 | -0.118 | -0.0611 | -0.0101 | 0.0758 | 0.513 | 0.569 | 0.578 | 0.59 | 0.436 | 0.551 | 0.585 | 0.602
O=C(O)c1ccc2c(c1)nc(Nc1cccc(Cl)c1)c1ccncc12 [cx-4945 (Silmitasertib)] | 0.0111 | -0.0226 | -0.00497 | 0.0386 | 0.0436 | 0.0306 | -0.0126 | -0.0489 | -0.142 | -0.128 | -0.161 | -0.291 | 0.0492 | -0.00845 | -0.0374 | -0.111 | 0.0376 | 0.0473 | 0.0445 | 0.189 | 0.0211 | 0.0508 | 0.0545 | 0.159 | 0.409 | 0.518 | 0.528 | 0.542 | 0.413 | 0.47 | 0.487 | 0.468
